Test results as given in PubChem BioAssay AID1159580 (chemical genetic matrix, 2015).
The whole screen tested about 5,500 compounds, of which about 2,000 (36%) were called active. Inconclusive results (about 18%) are left out. No stated cut-off is given here; in the data, active means normalized growth mostly below about 0.91 (no sharp cut-off); inconclusive means no clear call, values can overlap the other calls; inactive means mostly above about 0.92. Some of the results follow.

Test: chemical genetic growth profiling, strain panel (AID 1159580);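 further: tested at 20 µM; growth read once vehicle control cultures reached saturation at 30 °C; 1 = growth at the plate median or of vehicle wells; lower values mean less growth of the strain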
Conditions: growth OD

Measured: normalized growth

C#C[C@]1(O)CCC2C3CCC4=CC(=O)CC[C@@H]4C3CC[C@@]21C (some centres undefined)
active: S. cerevisiae deletion strains, locus YNL307C, strain MCK1, hits give low values 0.902 | S. cerevisiae deletion strains, locus YOR184W, strain ser1, hits give low values 0.848
inactive: S. cerevisiae deletion strains, locus YJR066W, strain TOR1, hits give low values 0.909 | S. cerevisiae deletion strains, locus YKL009W, strain mrt4, hits give low values 0.954 | S. cerevisiae deletion strains, locus YKL068W, hits give low values 0.989 | S. cerevisiae deletion strains, locus YKL085W, strain MDH1 (second series), hits give low values 0.986 | S. cerevisiae deletion strains, locus YKL085W, strain MDH1, hits give low values 0.986 | S. cerevisiae deletion strains, locus YKL160W, strain elf1, hits give low values 1.01 | S. cerevisiae deletion strains, locus YKL190W, strain CNB1, hits give low values 0.977 | S. cerevisiae deletion strains, locus YKR001C, strain vps1, hits give low values 0.946 | S. cerevisiae deletion strains, locus YKR026C, strain gcn3, hits give low values 0.979 | S. cerevisiae deletion strains, locus YKR091W, strain srl3, hits give low values 0.982 | S. cerevisiae deletion strains, locus YLL001W, strain dnm1, hits give low values 0.972 | S. cerevisiae deletion strains, locus YLL026W, hits give low values 0.994 | S. cerevisiae deletion strains, locus YLL041C, strain sdh2, hits give low values 0.974 | S. cerevisiae deletion strains, locus YLR027C, strain aat2, hits give low values 0.983 | S. cerevisiae deletion strains, locus YLR039C, strain RIC1, hits give low values 0.862 | S. cerevisiae deletion strains, locus YLR058C, strain SHM2, hits give low values 0.989 | S. cerevisiae deletion strains, locus YLR102C, strain apc9, hits give low values 0.978 | S. cerevisiae deletion strains, locus YLR113W, strain HOG1, hits give low values 0.958 | S. cerevisiae deletion strains, locus YLR221C, strain rsa3, hits give low values 0.991 | S. cerevisiae deletion strains, locus YLR258W, strain gsy2, hits give low values 0.993 | S. cerevisiae deletion strains, locus YLR262C, strain YPT6 (second series), hits give low values 0.916 | S. cerevisiae deletion strains, locus YLR262C, strain YPT6, hits give low values 0.818 | S. cerevisiae deletion strains, locus YLR268W, strain sec22, hits give low values 0.94 | S. cerevisiae deletion strains, locus YLR320W, strain mms22, hits give low values 0.98 | S. cerevisiae deletion strains, locus YLR330W, strain CHS5, hits give low values 0.995 | S. cerevisiae deletion strains, locus YLR342W, strain FKS1 (second series), hits give low values 0.923 | S. cerevisiae deletion strains, locus YLR342W, strain FKS1, hits give low values 0.976 | S. cerevisiae deletion strains, locus YLR357W, strain rsc2, hits give low values 0.988 | S. cerevisiae deletion strains, locus YLR370C, strain arc18, hits give low values 0.969 | S. cerevisiae deletion strains, locus YLR371W, strain rom2, hits give low values 0.983 | S. cerevisiae deletion strains, locus YLR384C, strain iki3, hits give low values 0.982 | S. cerevisiae deletion strains, locus YLR418C, strain cdc73, hits give low values 0.915 | S. cerevisiae deletion strains, locus YML016C, strain PPZ1, hits give low values 0.991 | S. cerevisiae deletion strains, locus YML032C, strain rad52, hits give low values 0.978 | S. cerevisiae deletion strains, locus YML120C, strain ndi1, hits give low values 0.977 | S. cerevisiae deletion strains, locus YML124C, strain tub3, hits give low values 0.98 | S. cerevisiae deletion strains, locus YMR058W, strain fet3, hits give low values 0.965 | S. cerevisiae deletion strains, locus YMR078C, strain ctf18, hits give low values 0.964 | S. cerevisiae deletion strains, locus YMR125W, strain sto1, hits give low values 0.995 | S. cerevisiae deletion strains, locus YMR129W, hits give low values 0.974 | S. cerevisiae deletion strains, locus YMR205C, strain PFK2, hits give low values 0.985 | S. cerevisiae deletion strains, locus YMR223W, strain ubp8, hits give low values 0.971 | S. cerevisiae deletion strains, locus YMR231W, strain pep5, hits give low values 0.981 | S. cerevisiae deletion strains, locus YMR307W, strain GAS1, hits give low values 0.874 | S. cerevisiae deletion strains, locus YNL067W, strain RPL9B, hits give low values 0.969 | S. cerevisiae deletion strains, locus YNL071W, strain lat1, hits give low values 0.964 | S. cerevisiae deletion strains, locus YNL128W, strain TEP1, hits give low values 0.992 | S. cerevisiae deletion strains, locus YNL183C, strain NPR1, hits give low values 0.924 | S. cerevisiae deletion strains, locus YNL209W, strain ssb2, hits give low values 0.997 | S. cerevisiae deletion strains, locus YNL233W, strain BNI4, hits give low values 0.996 | S. cerevisiae deletion strains, locus YNL248C, strain rpa49, hits give low values 0.985 | S. cerevisiae deletion strains, locus YNL250W, strain rad50, hits give low values 0.981 | S. cerevisiae deletion strains, locus YNL271C, strain bni1, hits give low values 0.964 | S. cerevisiae deletion strains, locus YNL298W, strain CLA4, hits give low values 0.976 | S. cerevisiae deletion strains, locus YNL322C, strain KRE1 (second series), hits give low values 0.98 | S. cerevisiae deletion strains, locus YNR049C, strain mso1, hits give low values 0.984 | S. cerevisiae deletion strains, locus YNR052C, strain pop2, hits give low values 0.97 | S. cerevisiae deletion strains, locus YOL006C, strain TOP1, hits give low values 0.919 | S. cerevisiae deletion strains, locus YOL012C, strain htz1 1.68 | S. cerevisiae deletion strains, locus YOL147C, strain pex11, hits give low values 0.983 | S. cerevisiae deletion strains, locus YOR001W, strain rrp6, hits give low values 0.943 | S. cerevisiae deletion strains, locus YOR061W, strain CKA2, hits give low values 0.985 | S. cerevisiae deletion strains, locus YOR069W, strain VPS5, hits give low values 0.988 | S. cerevisiae deletion strains, locus YOR070C, strain gyp1, hits give low values 0.986 | S. cerevisiae deletion strains, locus YOR080W, strain dia2, hits give low values 0.994 | S. cerevisiae deletion strains, locus YOR083W, strain WHI5, hits give low values 1.03 | S. cerevisiae deletion strains, locus YOR106W, strain vam3, hits give low values 0.999 | S. cerevisiae deletion strains, locus YOR136W, strain idh2, hits give low values 0.997 | S. cerevisiae deletion strains, locus YOR144C, strain elg1, hits give low values 0.98 | S. cerevisiae deletion strains, locus YOR231W, strain MKK1, hits give low values 0.984 | S. cerevisiae deletion strains, locus YOR265W, strain rbl2, hits give low values 0.983 | S. cerevisiae deletion strains, locus YOR270C, strain vph1, hits give low values 0.901 | S. cerevisiae deletion strains, locus YOR290C, strain snf2, hits give low values 0.981 | S. cerevisiae deletion strains, locus YOR316C, strain cot1, hits give low values 0.978 | S. cerevisiae deletion strains, locus YPL051W, strain arl3, hits give low values 0.986 | S. cerevisiae deletion strains, locus YPL055C, strain LGE1, hits give low values 0.997 | S. cerevisiae deletion strains, locus YPL078C, strain atp4, hits give low values 0.974 | S. cerevisiae deletion strains, locus YPL106C, strain sse1, hits give low values 1.06 | S. cerevisiae deletion strains, locus YPL240C, strain hsp82, hits give low values 0.991 | S. cerevisiae deletion strains, locus YPL241C, strain CIN2, hits give low values 0.996 | S. cerevisiae deletion strains, locus YPL256C, strain CLN2, hits give low values 0.942 | S. cerevisiae deletion strains, locus YPR119W, strain clb2, hits give low values 0.982 | S. cerevisiae deletion strains, locus YPR141C, strain kar3, hits give low values 0.982 | S. cerevisiae deletion strains, locus YPR163C, strain tif3, hits give low values 0.986 | S. cerevisiae deletion strains, locus YPR167C, strain met16, hits give low values 0.977 | S. cerevisiae deletion strains, strain wtn01, hits give low values 0.962 | S. cerevisiae strains, strain wild type, hits give low values 0.986
